Screens (PubChem)
The list is not random: actives were taken first. Their share in the collection is about 4.6%.
HSF1 inh = HSF1 inhibition; NIH3T3-HGL HSE-luciferase, MG132-induced, luminescence 8 h; active compounds read low; activity change, negative = inhibition, % at 7.5 µM (by protocol); hit rate 0.77% among 300,000;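 active = more than half of replicate wells show activity change below -50%, luminescence cut by over half; inconclusive = some wells, but at most half, below -50%; inactive = no replicate well below -50%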;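 also: luciferase reports HSF-1 transcriptional activity via heat shock element; 0% = median of DMSO wells and -100% = zero luminescence signal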
AHR act = activates the human aryl hydrocarbon receptor; P35869; AHR-responsive luciferase reporter cells, luminescence; activation, % at 5 µM; hit rate 2.5% among 320,000; in the data active = activation above about 47%;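 also: 0% = vehicle wells and 100% = reference agonist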
Target sequence (P35869 whole entry, looked up): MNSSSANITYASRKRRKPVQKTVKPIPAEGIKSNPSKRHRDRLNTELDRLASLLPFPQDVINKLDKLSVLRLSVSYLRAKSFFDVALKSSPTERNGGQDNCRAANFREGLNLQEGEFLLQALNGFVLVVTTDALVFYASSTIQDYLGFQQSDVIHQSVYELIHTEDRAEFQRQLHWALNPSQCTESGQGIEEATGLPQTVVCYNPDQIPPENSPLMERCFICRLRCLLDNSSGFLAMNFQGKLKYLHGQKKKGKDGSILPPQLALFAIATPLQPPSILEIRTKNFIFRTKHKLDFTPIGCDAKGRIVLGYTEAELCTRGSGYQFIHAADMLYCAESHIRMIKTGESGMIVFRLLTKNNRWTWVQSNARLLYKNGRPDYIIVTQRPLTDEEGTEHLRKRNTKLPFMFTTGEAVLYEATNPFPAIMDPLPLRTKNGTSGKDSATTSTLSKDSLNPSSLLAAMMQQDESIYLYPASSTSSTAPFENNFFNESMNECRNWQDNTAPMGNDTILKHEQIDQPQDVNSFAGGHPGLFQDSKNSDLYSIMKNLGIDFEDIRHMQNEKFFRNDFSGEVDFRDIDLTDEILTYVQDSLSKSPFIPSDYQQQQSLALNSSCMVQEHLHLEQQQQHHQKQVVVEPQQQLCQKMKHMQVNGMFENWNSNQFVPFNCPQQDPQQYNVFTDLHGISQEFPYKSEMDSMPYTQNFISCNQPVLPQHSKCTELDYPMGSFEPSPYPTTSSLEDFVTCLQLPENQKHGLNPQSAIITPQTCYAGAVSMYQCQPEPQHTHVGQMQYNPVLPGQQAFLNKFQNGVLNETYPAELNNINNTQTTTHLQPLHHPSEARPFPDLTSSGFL
HSF1 activator = increases HSF-1 driven luciferase reporter signal. NIH3T3-HGL HSF-1 luciferase reporter, MG132, 8 h; 100% = twice DMSO control signal. activation, % at 9 µM. hit rate 1.7% among 300,000. AID 504408;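 active = mean replicate activation of at least 50% with a set share of replicates each reaching 50%; inconclusive = only one of those two conditions met; inactive = mean below 50% and too few replicates reaching it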;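 also: 0% = median of the neutral control wells and 100% = twice that signal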
GAA850 FXN act = frataxin GAA850 promoter activation | hit rate 0.56% among 360,000 | activation, % at 6 µM | HEK293 lucGAA850 FXN promoter luciferase reporter, 24 h; percent of 10 µM SAHA response;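 active = activation above the average of all compounds screened plus 3 SD, cutoff fixed separately per campaign, cut at about 7.5% in these data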;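 also: 0% = DMSO wells and 100% = 10 µM SAHA wells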
AHR act confirm = human AHR activation, confirmation | shares compounds with AHR act | human cells, AHR-responsive luciferase reporter, luminescence | activation, % at 9 µM | hit rate 87% among 2,300 | AID 2845; in the data active = activation above about 49%;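 also: HepG2 hepatoma cells carrying a DRE-driven firefly luciferase reporter; 0% = vehicle wells and 100% = reference agonist wells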
PXR act counter = PXR activation, counter-screen for AHR activators; activation, % at 11.6 µM; cell-based PXR reporter, luciferase luminescence; hit rate 88% among 2,300; shares compounds with AHR act; AID 434939; in the data active = activation above about 11%;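 also: human hepatoma DPX-2 cells expressing full-length human PXR; 0% = DMSO and 100% = reference agonist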
Numbers without * were called inactive; ? = inconclusive; / = not tested or not shown.

SMILES	HSF1 inh	AHR act	HSF1 activator	GAA850 FXN act	AHR act confirm	PXR act counter
O=C1CC(c2ccccc2)Sc2nc3ccccc3n21 (stereo unspecified)	-13.6	5.0	15.0	3.4	/	/
CC(=O)c1sc(-c2ccccc2)cc1N	-3.4	20.2	-7.9	3.5	/	/
CC(C)CN(C(=O)COC(=O)C(C)N1C(=O)c2ccccc2C1=O)c1c(N)n(Cc2ccccc2)c(=O)[nH]c1=O (stereo unspecified)	1.0	3.1	-1.9	0.6	/	/
Cc1[nH]c2ccccc2c1CC#N	-3.1	6.1	-15.1	1.7	/	/
O=C(NC1=NCCS1)c1cc(-c2ccc(-c3ccccc3)cc2)nc2ccccc12	27.5	0.9	38.1	3.2	/	/
COc1cc2c(cc1OC)CN(c1ccc([N+](=O)[O-])cc1Cl)CC2	17.5	0.3	34.1	4.8	/	/
O=C(Nc1ccc2c(c1)OCO2)c1ccc2c(c1)OCO2	11.9	91.0*	38.6	1.9	19.2	17.7*
CC(=O)Nc1cc(-c2nn3c(C)nnc3s2)ccc1C	-6.5	99.0*	-11.1	1.6	88.6*	11.1*
Cc1cccc(-c2oc3ccccc3c2C#CCCO)c1	-2.7	97.2*	4.5	3.6	67.5*	24.2*
CCN1CCCC1CNC(=O)c1cc(N)ccc1OC (stereo unspecified)	5.0	0.8	-4.6	0.7	/	/
Cc1cc(C)n(CC(=O)c2ccccc2)c(=O)c1C#N	-1.4	99.8*	-0.2	0.9	104.6*	21.6*
Cc1ccc2cc3c(NC(=O)c4ccco4)nn(C)c3nc2c1	-0.6	81.7*	11.7	-1.8	97.0*	2.2
Cc1cc(Cl)c2ccc(Cl)cc2n1	-4.3	0.3	-5.5	1.7	/	/
Brc1ccc(-c2csc(Nc3nc(-c4ccc(Br)cc4)cs3)n2)cc1	7.9	84.6*	-1.8	0.9	116.1*	16.8*
N#Cc1c(N)nc(N)nc1Nc1ccc(Br)cc1	23.6	83.2*	39.6	4.3	72.2*	17.4*
O=C(COc1cccc2c1CCN(Cc1ccccc1)C2=O)NCc1ccco1	1.9	9.2	7.7	1.6	/	/
O=C(Nc1ccccc1C(=O)N/N=C/c1ccco1)c1ccc(Cl)cc1	-32.5	86.5*	-45.5	1.3	94.1*	29.9*
CC(C)OC(=O)/C(=C/c1ccc2c(c1)c1ccccc1n2C)NC(=O)c1ccccc1	19.7	79.7*	26.8	0.1	97.0*	182.9*
CSc1nncc(/C(C)=N\Nc2cccc(C)c2)n1	3.4	0.1	23.2	0.6	/	/
COc1ccc(NC(=O)c2ccco2)cc1NC(=O)c1ccccc1F	-4.9	87.1*	9.0	-2.9	94.7*	11.6*
O=C(Nc1ccc(Br)cc1)c1cccc(S(=O)(=O)Nc2cnc3ccccc3c2)c1	1.7	82.5*	-6.2	-0.2	74.5*	12.4*
O=C(Nc1ccc2c(c1)OCO2)c1c(Cl)nc2sccn12	18.0	114.2*	32.6	6.2	154.2*	53.3*
O=C(Nc1ccc2c(c1)OCO2)c1ccc(Cl)s1	31.8	113.4*	?	4.2	85.1*	34.3*
Cc1ccccc1OCc1nc(-c2ccc(Br)o2)no1	9.0	10.5	25.4	0.7	/	/
S=C(c1cn(Cc2ccccc2)c2ccccc12)N1CCOCC1	-1.7	1.0	10.1	1.9	/	/
SMILES	HSF1 inh	AHR act	HSF1 activator	GAA850 FXN act	AHR act confirm	PXR act counter
CCOc1ccc(-c2cc(C(=O)Nc3ccc(C)c(NS(C)(=O)=O)c3)[nH]n2)c(C)c1	/	/	/	0.1	/	/
O=C(Nc1cccc(Cl)c1)c1cccnn1	6.5	109.2*	-0.7	-0.4	82.2*	/
Brc1ccc(-c2csc(-c3ccncc3)n2)cc1	24.9	101.2*	39.0	3.0	102.1*	10.7*
COc1cccc(-c2nc(-c3ccc(Br)o3)no2)c1	13.5	86.0*	31.1	3.2	135.7*	27.8*
Cn1c2ccccc2c(=O)c2cc(C#Cc3cccc(N)c3)ccc21	/	0.3	/	0.2	/	/
CCOc1ccc2nc(/N=C/c3c(C)[nH]n(-c4ccc(C)cc4)c3=O)sc2c1	9.0	88.8*	21.0	4.0	66.9*	21.9*
C/C(=N\Nc1nc2ccccc2s1)c1ccc2c(c1)OCO2	-2.1	89.8*	-9.0	2.5	111.8*	31.4*
O=C1NC2=C(CCc3ccccc32)C(c2ccccc2)N1 (stereo unspecified)	1.1	82.5*	5.0	-0.5	14.5	21.6*
CCc1ccc2[nH]c3nc(N/N=C/c4ccc(O)cc4O)nnc3c2c1	2.6	83.3*	15.7	1.2	89.7*	/
O=C(Nc1nccs1)c1ccccc1N=Cc1ccccc1	-6.2	5.6	-12.0	0.4	/	/
Cc1c(-c2nc(-c3cccnc3)no2)cccc1[N+](=O)[O-]	6.3	88.5*	22.7	1.7	119.0*	18.9*
COc1cc(C#Cc2c(-c3cncn3C)n(C)c3ccc(-c4ccc5cc[nH]c5c4)cc23)cc(OC)c1	/	105.7*	/	1.8	82.5*	23.1*
O=C(Nc1ccccc1C(=O)N/N=C/c1ccco1)c1ccccc1	5.0	126.7*	1.4	-1.5	151.4*	17.7*
COc1ccccc1-n1cc(-c2ccc(C)cc2)[nH]c1=S	-2.3	109.0*	14.7	-3.1	87.3*	97.0*
CN1CCN(C2=Nc3c(Cl)cc(Cl)c4cccc2c34)CC1	2.1	82.3*	-0.8	1.7	90.9*	27.2*
COc1ccccc1CNC(=O)c1ccc2c(c1)OCO2	3.9	45.1	12.5	1.8	/	/
N#CCCN(C(=O)COC(=O)c1ccc2ccccc2n1)c1ccccc1	/	17.6	/	0.2	/	/
COc1ccc(NC(=O)CSc2nnc(-c3cccc(O)c3)o2)cc1	-9.5	0.4	-5.9	-0.3	/	/
Cc1cc2nn(-c3ccc(Cl)cc3)nc2cc1N	12.9	80.5*	30.2	5.8	191.7*	23.7*
COc1ccc(Cl)cc1Nc1nc(-c2sc(NC(=O)C(C)(C)C)nc2C)cs1	-1.9	16.0	8.1	-1.0	/	/
CC(C)CSc1ncnc2c1oc1nc3c(cc12)COC(C)(C)C3	-3.5	0.0	19.4	-0.2	/	/
COc1ccccc1-c1nc(C#N)c(N2CCCCCC2)o1	-3.8	83.1*	-6.1	3.4	79.0*	107.9*
O=C(N/N=C/c1sc(=O)[nH]c1-[n+]1ccc2ccccc2c1)c1ccccc1[O-]	-1.9	83.8*	14.6	3.3	71.3*	11.5*
O=C(CN(C1CCCCC1)S(=O)(=O)c1ccccc1)NCC1CCCO1 (stereo unspecified)	0.7	/	15.5	-0.7	/	/
COC(=O)c1ccccc1NC(=O)c1ccccc1OC	5.6	5.0	-15.9	-0.6	/	/
CC(/C=N/NC(=O)c1ccccc1C)=C\c1ccccc1	10.4	-0.5	6.7	3.5	/	/
O=C1CN(C(=O)CSc2nncs2)c2ccccc2N1	2.1	-0.4	17.5	1.3	/	/
Cc1cnc(NC(=O)CCCc2nc3ccccc3s2)s1	6.2	270.7*	24.1	-2.4	41.1	134.3*
CC(C)(C)c1ccc(C(=O)N2CCC(C(=O)NCc3ccncc3)CC2)cc1	-6.8	13.6	-0.4	2.2	/	/
